Screens: PubChem BioAssay, National Center for Advancing Translational Sciences (NCATS)
An excerpt weighted towards active compounds, which were near 11% of everything screened.
NS1 inh: inhibitors of influenza NS1 protein function; AID 2326; Potency, µM (highest dose often 46.1 µM), without a hit: at the top dose activity, positive = more growth; 0.4% of 270,000 active; calls by dose curve; further: actives are rising curves; nearly all actives have a fitted effect of over 50% in size
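OD600 was taken as the measure of yeast growth restored by compound in an NS1-expressing S. cerevisiae strain. Cells had been washed out of glucose medium and diluted 1:100 into galactose -URA medium, pH 6.0.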
Sm TGR block: inhibitors of Schistosoma mansoni thioredoxin glutathione reductase; Potency, µM (highest dose often 114 µM), for the others: top-dose activity change, negative = inhibition, usual class: inhibitors; AID 485364; purified TGR, DTNB reduction, TNB absorbance 405 nm; 3% of 360,000 active; further: on the % scale 0 is the no-effect control and ±100 the full control effect; nearly all actives have a fitted effect of over 60% in size
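Kinetic colorimetric format: TGR-catalysed, NADPH-driven DTNB reduction monitored via TNB absorbance. Enzyme dispensed at 20 nM; compound exposure 15 min at room temperature before reaction start.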
AMA1 RON2 block: disrupts binding of P. falciparum AMA1 to RON2 | AlphaScreen AMA1-biotinylated RON2 peptide binding | Potency, µM (highest dose often 58.2 µM), for the others: at the top dose activity change, negative = inhibition, hits mostly inhibitors | 0.2% of 360,000 active;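 further: 0% = vehicle wells and -100% = peptide control; nearly all actives have a fitted effect of over 45% in size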
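AMA1 (3D7) with his tag at 25 nM final met compounds first, then biotinylated RON2 peptide at 25 nM; detection used donor plus acceptor beads, 10 µg/mL apiece, read by AlphaScreen after 30 min at room temperature.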
Pf growth 48h: P. falciparum growth inhibition at 48 hours (one generation); P. falciparum luciferase growth in erythrocytes, 48 h; Potency, µM (highest dose often 28.7 µM), without a hit: top-dose activity change, negative = inhibition, most hits filed as inhibitors; 5.9% of 310,000 active; AID 504832; further: on the % scale 0 is the no-effect control and ±100 the full control effect
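Luminescence readout; reporter = integrated firefly luciferase in P. falciparum. RBC culture at 2% hematocrit, 0.1% parasitemia final, 37 C/5% CO2; decreased signal taken as growth inhibition.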
Pf growth 96h: P. falciparum growth inhibition at 96 hour, primary screen for plastid delayed-death inhibitors | P. falciparum luciferase reporter growth, 96 h | Potency, µM (highest dose often 28.7 µM), inactives show top-dose activity change, negative = inhibition, actives largely listed as inhibitors | 6.9% of 320,000 active; further: on the % scale 0 is the no-effect control and ±100 the full control effect
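Two parasite generations (96 h, 37 C, 5% CO2) of compound exposure in infected erythrocytes (0.05% parasitemia, 2% hematocrit). Luciferase-reporter P. falciparum; decreased luminescence indicates inhibited growth, aimed at apicoplast-acting delayed death.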
Numbers without * were called inactive; [ ] = remark or other dose. Unless noted, the call rests on the fitted dose curve; in most records, active means well fitted curve in the direction sought with a large enough effect; inconclusive means small, poorly fitted or top-dose-only effect, or another doubt; inactive means no such curve, though single readings can be large; an effect the other way counts as inactive or inconclusive. Potency means the concentration at half of the fitted maximal effect.

`CC(C)(C)c1cc(C(=S)N2CCCC2)cc(C(C)(C)C)c1O` gave NS1 inh -38.9%, Sm TGR block 6.9%, AMA1 RON2 block -4.0%, Pf growth 48h inconclusive and Pf growth 96h 4.15µM*.
Screening COCc1ccc(CN2CCCC(CO)(Cc3ccccc3)C2)o1 (centres undefined) returned NS1 inh 0.8%, Sm TGR block -28.1%, AMA1 RON2 block -2.5%, Pf growth 48h -25.5% and Pf growth 96h inconclusive.
`CCc1cc(=O)oc2cc(C)cc(OC(C)C(=O)NCCCN3CCCC3=O)c12` (centres undefined) gave NS1 inh -6.8%, Sm TGR block 3.3%, AMA1 RON2 block -3.4%, Pf growth 48h inconclusive and Pf growth 96h inconclusive.
Screening O=c1c2c(nc3c(-c4ccc(Cl)cc4)c[nH]n13)CCC2 returned Sm TGR block -9.9%, AMA1 RON2 block 48.3%, Pf growth 48h 10.4µM* and Pf growth 96h -12.8%.
COc1ccc(S(=O)(=O)N(C)c2ccc(C(=O)Nc3ccccc3C(=O)N3CCOCC3)cc2)cc1OC was read as NS1 inh -10.9%, Sm TGR block -11.1%, AMA1 RON2 block 14.5%, Pf growth 48h 11.7µM* and Pf growth 96h inconclusive.
C=CCN(CC(=O)NC1CCS(=O)(=O)C1)S(=O)(=O)c1ccccc1C(F)(F)F (centres undefined) was read as Sm TGR block -4.3%, AMA1 RON2 block -14.3%, Pf growth 48h -5.4% and Pf growth 96h -3.7%.
For c1ccc(CCc2nc(-c3cccnc3)no2)cc1 the results were NS1 inh -21.2%, Sm TGR block 4.7%, AMA1 RON2 block 8.2%, Pf growth 48h 41.8% and Pf growth 96h inconclusive.
For CCCCOc1ccc(C(=O)Nc2ccc3c(c2)CCCN3C(=O)c2cccs2)cc1 the results were Sm TGR block 8.7%.
`Cc1ccc(OCC(=O)c2ccc3c(c2)CCCC3)cc1C` gave NS1 inh 7.6%, Sm TGR block 16.9%, AMA1 RON2 block 98.9%, Pf growth 48h 71.9% and Pf growth 96h 0.0%.
For CCOc1[nH]n(-c2ccccc2)c(=O)c1C=NCc1cccnc1 the results were Sm TGR block -3.4%, AMA1 RON2 block 6.1%, Pf growth 48h inconclusive and Pf growth 96h 18.5µM*.
`COc1cccc(NC(=O)CCc2nnc3ccc(N4CCN(c5cccc(OC)c5)CC4)nn23)c1` gave NS1 inh 7.8%, Sm TGR block 0.4%, AMA1 RON2 block 3.0%, Pf growth 48h inconclusive and Pf growth 96h inconclusive.
Screening CC(C)N=C1NN=C(c2ccc(Cl)c(Cl)c2)CS1 returned Sm TGR block 7.8%, AMA1 RON2 block 52.8%, Pf growth 48h -63.6% and Pf growth 96h -47.2%.
`CC(C)[C@H](NC(=O)C1CCN(S(=O)(=O)c2ccccc2)CC1)C(=O)NCc1ccccc1` gave NS1 inh inconclusive, Sm TGR block -3.2%, AMA1 RON2 block 0.0%, Pf growth 48h -15.1% and Pf growth 96h inconclusive.
Screening CCC1CN(C(=O)N2CCC(C(=O)NCCc3ccccc3)CC2)c2ccccc2O1 (centres undefined) returned NS1 inh -17.7%, Sm TGR block -4.3%, AMA1 RON2 block 10.7%, Pf growth 48h inconclusive and Pf growth 96h -8.0%.
Screening COc1ccc(C(=S)N(C)C)cc1OC returned NS1 inh -5.0%, Sm TGR block 0.9%, AMA1 RON2 block -3.8%, Pf growth 48h 14.7% and Pf growth 96h 8.28µM*.
Screening C[N+](C)(C)CC[N+]1(C)Cc2c(Cl)c(Cl)c(Cl)c(Cl)c2C1 returned Pf growth 48h -10.1% and Pf growth 96h 0.239µM*.
COc1nc(N(C)C)nc(N(C#N)CCOC(C)=O)n1 was read as NS1 inh -2.1%, Sm TGR block 1.7%[57.1 µM], AMA1 RON2 block 13.5%, Pf growth 48h -7.7% and Pf growth 96h -8.4%.
`CC(=O)c1cccc(N(CC(=O)NCCc2ccccc2)C(=O)c2csnn2)c1` gave NS1 inh 10.8%, Sm TGR block 7.1%, AMA1 RON2 block -0.6%, Pf growth 48h 7.0% and Pf growth 96h -7.9%.
`CCS(=O)(=O)c1ncc(Cl)c(C(=O)Nc2ccccc2)n1` gave Sm TGR block 7.94µM*.
